Screens deposited in PubChem BioAssay by National Center for Advancing Translational Sciences (NCATS).
Most compounds without a hit are left out; they make up all but 4.7% or so of the library.
D1 agonist – agonists of human D1 dopamine receptor. HEK293 T-REx D1 cells, calcium flux, agonist mode. 360,000 compounds, 1% hits. activation, % at 2 µM. P21728; also: 0% is about no effect
Target sequence (P21728 whole entry, looked up): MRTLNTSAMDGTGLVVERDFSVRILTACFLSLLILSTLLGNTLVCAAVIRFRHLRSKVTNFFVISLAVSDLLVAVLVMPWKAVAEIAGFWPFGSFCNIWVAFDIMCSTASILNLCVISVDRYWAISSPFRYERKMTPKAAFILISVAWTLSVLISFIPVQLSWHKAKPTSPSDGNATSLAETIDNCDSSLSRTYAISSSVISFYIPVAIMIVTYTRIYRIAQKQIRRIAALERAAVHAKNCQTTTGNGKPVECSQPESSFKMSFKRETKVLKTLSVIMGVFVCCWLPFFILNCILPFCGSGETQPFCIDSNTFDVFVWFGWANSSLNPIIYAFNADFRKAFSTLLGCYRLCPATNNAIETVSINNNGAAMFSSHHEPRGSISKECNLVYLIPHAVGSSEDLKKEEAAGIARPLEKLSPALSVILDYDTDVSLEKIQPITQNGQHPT
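Inducible HEK293 T-REx D1 cells, force-coupled to calcium signalling, were plated at 4000 cells/well with tetracycline and held overnight at 30 C. After no-wash calcium dye loading, compound-evoked calcium rise over 180 s flagged agonists.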
D1 PAM – potentiators of human D1 dopamine receptor | 360,000 compounds, 0.036% hits | HEK293 TREx D1 cells, calcium flux, dopamine EC20 potentiation | P21728 | potentiation, % at 10 µM | AID 504651; in the data active = potentiation above about 30%; also: 0% is about no effect
D1 antag – blocks dopamine activation of the human D1 receptor. 360,000 compounds, 3.2% hits. HEK293 TREx D1 cells, calcium flux, dopamine EC80; stronger effect = lower value. AID 504652. activity change, negative = inhibition, % at 10 µM; in the data active = activity change below about -30%; also: % is scaled to controls: 0 for no effect and ±100 for the full control effect
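After overnight tetracycline induction at 30 C, force-coupled D1 HEK293 cells took up a no-wash calcium dye at room temperature. Compounds were added and monitored 180 s, and the response to EC80 dopamine was then recorded.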
TRHR PAM – TRH receptor (human) allosteric enhancement; 360,000 compounds, 0.66% hits; TRHR cells, fluo-8 calcium fluorescence, EC20 TRH enhancement; enhancement, % at 2 µM; in the data active = enhancement above about 30%; also: 0% is about no effect
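Enhancer read-out: after compound pinning and an initial kinetic agonist-mode read, an EC20 of TRH (10 nM final) was injected and fluo-8 calcium signal (Ex 480/Em 530) followed at 1 s/cycle for 100 cycles in TRHR-expressing cells.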
TRHR ag – activates the human TRH receptor | activation, % at 2 µM | TRHR cells, calcium flux fluo-8, FDSS agonist mode | 360,000 compounds, 0.18% hits | AID 493084 | P34981; also: 0% is about no effect
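Fluo-8-loaded TRHR cells; 10 s baseline, compound added, kinetic Ca2+ fluorescence read 1/s, agonist mode.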
Numbers without * were called inactive; . = no result given. Rule as the data show it, unless noted: active = activation above about 30%; inactive = the rest.

SMILES	D1 agonist	D1 PAM	D1 antag	TRHR PAM	TRHR ag
O=C(Nc1ccccc1)c1nnsc1S(=O)c1ccc(Cl)cc1 (stereo not given)	2	-4	-41*	-1	4
CCN1CCc2c(sc(NC(=O)Nc3ccc(Cl)c(Cl)c3)c2C(N)=O)C1	418*	-2	-8	-20	159*
Cc1ccc(NC(=O)CCNS(=O)(=O)c2ccccc2F)cc1S(=O)(=O)N1CCOCC1	1	-3	-59*	-5	-1
CCN(C(=O)COC(=O)c1c(C)noc1C)C1CCS(=O)(=O)C1 (stereo not given)	3	4	-9	-1	1
CCCOC1CCCN(C(=O)c2cc(COc3c(F)cccc3F)on2)C1 (stereo not given)	1	2	7	5	0
O=C(Nc1ccccc1C(F)(F)F)NC1CCCCCCC1	3	-5	-31*	-4	1
CCOc1ccc(NS(=O)(=O)c2ccc(NC(=S)NC(C)=O)cc2)cc1	95*	-5	-11	-6	5
CCOc1ccc(-c2nc(CSCC(=O)N3CCN(c4ccc(F)cc4)CC3)c(C)o2)cc1	4	-5	3	0	0
COc1cccc(-n2c(COc3ccccc3C)nnc2SCC(=O)O)c1	0	-4	-32*	3	-1
COc1ccc(/C=C/C(=O)c2ccc3c(c2)OCO3)c(OC)c1	9	-7	7	-4	0
Cn1c(-c2ccccc2)cnc1NCc1ccccc1	0	-15	-16	13	0
Cc1cc(C)c2c(CC(=O)N(Cc3ccccc3)C3CCS(=O)(=O)C3)coc2c1 (stereo not given)	4	3	8	-1	1
CC1CCCN(C(=O)COC(=O)/C=C/c2ccc(C(F)(F)F)cc2)C1 (stereo not given)	5	-17	-47*	8	0
O=C(CSc1ccc(S(=O)(=O)N2CCOCC2)cn1)Nc1ccc(F)c(F)c1	21	-2	-57*	-8	1
CC(C)(C)OC(=O)N1CCC(c2c(C(=O)NC3CCCCC3)cnn2-c2cccc(Cl)c2)CC1	1	-5	-10	22	-1
Cc1ccc(C)c(N2CCN(C(=O)C(Cc3ccccc3)n3cccc3)CC2)c1 (stereo not given)	6	.	-53*	-3	0
Cc1ccccc1NC(=O)c1nnn(-c2ccc3c(c2)OCCO3)c1N	14	-6	-48*	4	0
COc1ccc(S(N)(=O)=O)cc1C(=O)NCCCN1CCN(c2ccccc2OC)CC1	2	-14	-12	-3	1
O=[N+]([O-])c1cc(-c2nc(-c3ccccc3)no2)ccc1N1CCCCC1	-1	2	3	1	0
Cc1ccc(NCc2nnc(SCC(=O)N(Cc3ccccc3)C(C)(C)C)o2)c(C)c1	1	-3	-45*	-3	0
O=C(Nc1cccc(F)c1)c1sc(Cl)nc1-c1ccccc1	4	0	-36*	-3	1
O=C(N/C(=C/c1cccnc1)C(=O)N1CCCCCC1)c1cccc(Br)c1	0	-12	-39*	-4	-1
Cc1cc(N2CCOCC2)nc2ccc(NC(=O)CCC(=O)N3CCN(c4ccccc4F)CC3)cc12	1	0	-43*	2	0
Cc1ccc(N2C(=O)C3C4C=CC(CNC(=S)Nc5ccc(F)cc5)(O4)C3C2=O)cc1 (stereo not given)	7	-5	-7	6	-1
CS(=O)(=O)Nc1ccc(C(=O)NCc2ccccn2)cc1	6	-9	15	1	0
SMILES	D1 agonist	D1 PAM	D1 antag	TRHR PAM	TRHR ag
CCOC(=O)N1CCN(C(=O)c2nc3ccccc3s2)CC1	4	4	-34*	-1	0
COc1ccc(NC(=O)CSc2nc3ccccc3c(=O)n2CCCN2CCOCC2)c(OC)c1	4	-7	-33*	4	-1
Fc1ccc(-c2noc3ncnc(N4CCCCC4)c23)cc1	0	0	-3	13	-1
Cc1ccc(O)c(NC(=O)c2cc(-c3ccccc3Cl)on2)c1	6	4	-33*	-14	1
Cc1ccc(C2=NN(C(=O)CNCCO)C(c3cccs3)C2)cc1 (stereo not given)	2	-5	-33*	3	1
CCOC(=O)/C(=C\C=C1/Sc2ccccc2N1CC)C(C)=O	290*	-1	-29	13	71*
Cc1cc(=O)[nH]c2c(C)cc(S(=O)(=O)NCc3ccccc3)cc12	3	-3	-39*	-6	1
COc1ccc(N2C(=O)c3cccc4cccc(c34)C2=O)cc1	1	-4	8	-2	0
CC(OC(=O)c1ccc(NC(=O)CC#N)cc1)C(=O)NC(=O)NC1CCCCC1 (stereo not given)	4	7	-32*	0	2
NNc1nc(-c2ccccc2)cc(-c2ccccc2)n1	5	-4	1	-3	0
CCn1c(SCC(=O)N(C)CC(=O)Nc2ccc(OC)cc2)nnc1-c1ccco1	1	1	-24	38*	-1
O=C(NCCS(=O)(=O)N1CCCCCC1)c1ccc(F)cc1	1	-12	-15	30*	0
N#Cc1cccc(C(=O)OCC(=O)NC(=O)NC2CCCCC2)c1	5	-3	-2	-2	0
CCN(CC)S(=O)(=O)c1ccc(NC(=S)NC(=O)CC(C)C)cc1	0	-2	-33*	11	0
COc1ccc(S(=O)(=O)NCCc2cn3ccsc3n2)cc1	1	-4	-45*	-3	0
CC(=O)c1cccc(NC(=O)CCc2c(C)nc3c(-c4ccc(F)cc4)c(C)nn3c2C)c1	2	-6	-15	13	2
CCCCC(CC(O)COCCC)c1n[nH]c(=S)n1-c1ccccc1 (stereo not given)	5	-2	-45*	-3	1
O=C(NCC(c1cccnc1)N1CCc2ccccc21)c1ccc(F)c(F)c1 (stereo not given)	9	-5	1	12	0
CN(CCOc1ccc(Cl)c(Cl)c1)Cc1ccccc1	1	2	2	-1	0
CN(C)c1ccc(C(CNC(=O)c2ccc(C(C)(C)C)cc2)N2CCOCC2)cc1 (stereo not given)	0	0	14	2	-1
O=C(Cn1cc(C(F)(F)F)ccc1=O)NC1CCCC1	2	-2	-44*	-5	0
COc1ccc(CC(=O)NC(=S)Nc2ccc(S(N)(=O)=O)cc2)cc1	34*	-9	10	0	2
Cc1ccc(NC(=S)N(CCN(C)C)Cc2cccs2)cc1	4	-8	-36*	-1	0
Cc1cccc(NC(=O)C2CCCN(S(=O)(=O)c3ccc4c(c3)oc(=O)n4C)C2)c1C (stereo not given)	-2	-2	-24	-2	-1
CCOC(=O)C1(Nc2nccs2)Sc2ccccc2NC1=O (stereo not given)	5	-6	-34*	-9	-1
CN(Cc1ccccc1)C(=O)CSc1nnc(-c2cccc(Cl)c2)o1	56*	4	-54*	0	-1
Cc1ccccc1CNC(=O)CCC(=O)N1CCSc2ccccc21	3	-2	3	-5	0
